Laboratory results reported in PubChem BioAssay (Tox21).
Results filed as inconclusive are left out. Entries that show only a call come without a potency. Calls of active or inactive are those of the source. The call rests on the fitted dose curve; in most records, active means well fitted cell-killing curve with a large enough effect in the repeat runs; inconclusive means weak or mixed curves, or effect the other way; inactive means flat fitted curve, though single readings scatter.

Experiments:
[1] = cAMP Responsive Elements (CRE) small molecule antagonists, cell-based qHTS assay: qHTS cell viability counter screen (AID 2060913); further: nearly all actives have a fitted effect of over 40% in size; further: potency means the concentration at half of the fitted maximal effect
Summary of the method: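 Cytotoxicity counter screen multiplexed with the CRE-bla antagonist read: HEK293T cells in DMEM with dialyzed FBS and 25 mM HEPES were treated 3 hrs under 0.25 uM final NKH477, then viability measured by CellTiter-Glo luminescence.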

[2] = cAMP Responsive Elements (CRE) small molecule agonists, cell-based qHTS assay: qHTS cell viability counter screen (AID 2060914);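 further: viability read after 3 h of compound exposure; nearly all actives have a fitted effect of over 50% in size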
Summary of the method: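 Cytotoxicity counter screen multiplexed with the CRE-bla reporter assay in HEK 293T cells: 3 h compound exposure at 37 °C, followed by CellTiter-Glo luminescence measured in the same wells.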

Row | SMILES | Potency [1] | Potency [2]
1 | C=C(C)C(=O)OCCCCCCOC(=O)C(=C)C | inactive | inactive
2 | Cc1ccc(C(C)C)cc1 | inactive | inactive
3 | O=C(O)c1cccnc1C(=O)O | inactive | inactive
4 | CCOC(=O)NCCOc1ccc(Oc2ccccc2)cc1 | inactive | inactive
5 | CCCCCCCC/C=C\CCCCCCCC(=O)N(C)CC(=O)O | inactive | inactive
6 | CNC(=O)[C@H]1O[C@@H](n2cnc3c(NCc4cc(Cl)ccc4OCc4cc(C)no4)ncnc32)[C@H](O)[C@@H]1N | inactive | inactive
7 | COS(C)(=O)=O | inactive | inactive
8 | Oc1c(Cl)cc(Cl)c(Cl)c1Cl | inactive | inactive
9 | CCCCCOC(=O)CCCCC | inactive | inactive
10 | O=C(O)C[C@H](NC(=O)OCc1ccccc1)C(=O)O | inactive | inactive
11 | CN(C[C@@H](CC[N+]12CCC(C3CCCCC3)(CC1)CC2)c1ccc(Cl)c(Cl)c1)C(=O)c1cc(C(F)(F)F)cc(C(F)(F)F)c1 | 54.5 µM (active) | inactive
12 | Nc1ccc(Cl)cc1[N+](=O)[O-] | inactive | inactive
13 | CCC(=O)O[C@H]1[C@H](O[C@@H]2[C@@H](C)[C@H](O[C@H]3C[C@@](C)(OC)[C@@H](O)[C@H](C)O3)[C@@H](C)C(=O)O[C@H](CC)[C@@](C)(O)[C@H](O)[C@@H](C)C(=O)[C@H](C)C[C@@]2(C)O)O[C@H](C)C[C@@H]1N(C)C | inactive | inactive
14 | O=C1CCN(c2ccccc2)N1 | inactive | inactive
15 | CN(Cc1ccc(C(C)(C)C)cc1)Cc1cccc2ccccc12 | inactive | inactive
16 | Clc1cccc(Cl)n1 | inactive | inactive
17 | CCCCOC(=O)CCCCC(=O)OCCCC | inactive | inactive
18 | CC1(C)OC(=O)Nc2ccc(Br)cc21 | inactive | inactive
19 | CCCCC(CC)C(=O)OC(C)C (stereo not given) | inactive | inactive
20 | O=C(CCS)OCC(COC(=O)CCS)(COC(=O)CCS)COC(=O)CCS | inactive | inactive
21 | CCC1CCC(CCC(=O)O)C1 (stereo not given) | inactive | inactive
22 | OCCOCCN1CCN(C2=Nc3ccccc3Sc3ccccc32)CC1 | inactive | inactive
23 | O=CCCCC=O | inactive | inactive
24 | CCc1nnc(NS(=O)(=O)c2ccc(N)cc2)s1 | inactive | inactive
25 | CCCCC/C=C/CC1CC(=O)OC1=O (stereo not given) | inactive | inactive

Row | SMILES | Potency [1] | Potency [2]
26 | O=C1NC(=O)[C@@]2(CCOc3ccc(F)cc32)N1 | inactive | inactive
27 | CNc1ccc([N+](=O)[O-])cc1 | inactive | inactive
28 | [Cl][Dy]([Cl])[Cl] | inactive | inactive
29 | C=CC(=O)NC(C)C | inactive | inactive
30 | Cc1ccc(C(C)C)c(O)c1 | inactive | inactive
31 | CC[N+](C)(CC)CC | inactive | inactive
32 | CC(C)Nc1ccccc1 | inactive | inactive
33 | C[C@]12CCC(=O)C=C1CC[C@H]1[C@@H]3CC[C@](O)(C(=O)CO)[C@@]3(C)C[C@H](O)[C@@]12F | inactive | inactive
34 | C[C@]12CCC(=O)C=C1CC[C@@H]1[C@@H]2[C@@H](O)C[C@@]2(C)[C@H]1CC[C@]2(O)C(=O)COC(=O)CCC(=O)O | inactive | inactive
35 | CN(CCOc1ccc(NS(C)(=O)=O)cc1)CCc1ccc(NS(C)(=O)=O)cc1 | inactive | inactive
36 | CC(C)COC(=O)c1ccc(O)cc1 | inactive | inactive
37 | Cc1cccc(C)c1[N+](=O)[O-] | inactive | inactive
38 | CCCCCCC(O)CCCCCCCCCCC(=O)OC (stereo not given) | inactive | inactive
39 | C=C[C@@H](C)CCC=C(C)C | inactive | inactive
40 | COc1cc(Cl)ccc1Cl | inactive | inactive
41 | CCn1ccc(NS(=O)(=O)c2ccc(N)cc2)nc1=O | inactive | inactive
42 | Cc1cc(OI)c(C(C)C)cc1-c1cc(C(C)C)c(OI)cc1C | inactive | inactive
43 | Cc1cc(C)c(C)cc1C | inactive | inactive
44 | COc1cccc([C@H](O)C2CCN(CCc3ccc(F)cc3)CC2)c1OC | inactive | inactive
45 | COc1ccccc1OCC1CNC(=O)O1 (stereo not given) | inactive | inactive
46 | CC(=O)Nc1ccc(C)c(Cl)c1 | inactive | inactive
47 | O=C(NCC(O)CO)c1c(I)c(C(=O)NCC(O)CO)c(I)c(N(CCO)C(=O)CO)c1I (stereo not given) | inactive | inactive
48 | CCCCSCCCC | inactive | inactive
49 | COC(=O)c1ccccc1C(=O)c1ccc(OCCN2CCCCC2)cc1 | inactive | inactive
50 | Cc1cc(-n2nc3ccc(Cl)cc3n2)c(O)c(C(C)(C)C)c1 | inactive | inactive
